Laboratory results as given in PMC7819943, “Rice protein-binding microarrays: a tool to detect cis-acting elements near promoter regions in rice”.
The full ranking holds about 68,000 sequences; the median of “fluorescence intensity (a.u.)” is about 9,100, and the highest 2% start at about 16,000. For the sample, the highest values were picked, then their nearest neighbours and some sequences at random.

What follows are sequences tested against OsWRKY34 (Oryza sativa, UniProt Q0JBA9 1-250) (assay: protein-binding microarray (RPBM); PBS, 2% BSA, 51.3 ng/ul salmon testes DNA, 50 uM zinc acetate, 200 nM TF, 25 C, 1 h; high values mean tight binding). Settings: protein: recombinant; tags: N-terminal polyhistidine and DsRed monomer fusion (pET32a); label: CyDye5-dUTP incorporated in the synthesized complementary strand; 3' TTTTT single-stranded linker to array surface; dsDNA, one strand shown.
Chain of OsWRKY34 (Q0JBA9 entry or part of it): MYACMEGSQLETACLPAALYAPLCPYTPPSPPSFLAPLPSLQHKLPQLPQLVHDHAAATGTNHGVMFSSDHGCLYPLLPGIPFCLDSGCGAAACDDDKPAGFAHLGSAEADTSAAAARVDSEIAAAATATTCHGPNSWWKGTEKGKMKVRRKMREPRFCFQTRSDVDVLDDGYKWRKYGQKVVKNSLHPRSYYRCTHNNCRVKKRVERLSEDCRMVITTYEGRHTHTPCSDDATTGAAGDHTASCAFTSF
Summary of the method: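 For the binding signal, per-feature fluorescence intensity was read in arbitrary units on an Axon 4000B scanner. Before scanning, a 2% BSA-blocked custom Agilent array made double-stranded with Cy5-dUTP was washed after 1 h at 25 °C with 200 nM protein and 50 µM zinc acetate. The proteins were Ni–NTA-purified transcription factors with N-terminal polyhistidine and DsRed fusions, expressed in E. coli BL21-CodonPlus.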

Sequence | binding signal
TGTAGTTGTGAGTGTATTCGTTTGTACTGTTTTTTTTATACGGAGTCACCTAGTGCAG | 11900 fluorescence intensity (a.u.)
TAGGTCTGCTTCAGAGATGGGGTTAGGGTTAGATTTGTTCCGGAGTCACCTAGTGCAG | 14000 fluorescence intensity (a.u.)
TGATGTTACTTTGATTTGGGGTTTGATTTGGGAATATGCACGGAGTCACCTAGTGCAG | 13500 fluorescence intensity (a.u.)
ATTATCCTGATCAAAATTCCCGCAATTCCTTAACACATGTCGGAGTCACCTAGTGCAG | 10200 fluorescence intensity (a.u.)
TTTGCTGCTGCTGCTTCTAGGGTTAGGGTTTGGGGTGGGGCGGAGTCACCTAGTGCAG | 22100 fluorescence intensity (a.u.)
TTTGTGGGTGATGGTGGGTGGGAGTGGGATAGGGCGGCCCCGGAGTCACCTAGTGCAG | 17000 fluorescence intensity (a.u.)
GCTCCATCTCTCGTCTCGCGCTTCACTCCACATCTGTTTCCGGAGTCACCTAGTGCAG | 18300 fluorescence intensity (a.u.)
TTTACAATGGTATCTATGTGTTGTTTTTGTGTGTGTGTGTCGGAGTCACCTAGTGCAG | 10100 fluorescence intensity (a.u.)
TCTTGTATTCTCCACTAGTCTTGGGTCATCCATTCTTCAGCGGAGTCACCTAGTGCAG | 8550 fluorescence intensity (a.u.)
AGTCAATATCTTGCTTTGATACCTTTTTTTTTGCATTTTTCGGAGTCACCTAGTGCAG | 8050 fluorescence intensity (a.u.)
TTGTAGTACTAGGTCGTATCTAATACTAGTTGATTTTTTACGGAGTCACCTAGTGCAG | 8190 fluorescence intensity (a.u.)
AGTAGAGTATTTTTTTTTCTTTTTTGATTGATGGTGATAACGGAGTCACCTAGTGCAG | 8320 fluorescence intensity (a.u.)
GGTTTGGCTTGGCTTGGCGGCTGGTTCTGCTGAGGCTGACCGGAGTCACCTAGTGCAG | 11900 fluorescence intensity (a.u.)
CTTCCCATGGCTTTTACTCTCCACTCGAAATCTCGTAACACGGAGTCACCTAGTGCAG | 11100 fluorescence intensity (a.u.)
AGGTTATAAGACGTTTTGACTTTGGTTAAAGTCAAACTACCGGAGTCACCTAGTGCAG | 9600 fluorescence intensity (a.u.)
CATTTTTTTAGCTTGTTCTTCCTTGTGTCACAAACATTTCCGGAGTCACCTAGTGCAG | 11300 fluorescence intensity (a.u.)
TCGAAATGTTTGACACCGTTGACTTTTTAGCATATGTTTGCGGAGTCACCTAGTGCAG | 33700 fluorescence intensity (a.u.)
ACATTGGGTTGGAGTGGATTATTTTTTTCCTTTGTTTTCCCGGAGTCACCTAGTGCAG | 14200 fluorescence intensity (a.u.)
GCAATTTTTTACGCCCACACGACTGTCCGAGAGCAATATGCGGAGTCACCTAGTGCAG | 8170 fluorescence intensity (a.u.)
CCTTTCCTAAGTCTCTGTTTTAACATCTCTATTGGGGCATCGGAGTCACCTAGTGCAG | 8940 fluorescence intensity (a.u.)
ATCTGTTATGTTTGCCCTGTCATTGGTTCTGCTAATCAATCGGAGTCACCTAGTGCAG | 9160 fluorescence intensity (a.u.)
GTGATGTTCATGCGACAATGTGTTTCTTCCTGGACATATTCGGAGTCACCTAGTGCAG | 8050 fluorescence intensity (a.u.)
AATTTCTGCTGCCATTTTCTATGTTCTTTAGTCTAAGTTTCGGAGTCACCTAGTGCAG | 14700 fluorescence intensity (a.u.)
